{"source": "PubChem BioAssay AID651908", "about": "(Vanderbilt Specialized Chemistry Center, 2012)", "molecular_target": "Histone deacetylase 8 (Homo sapiens) (UniProt Q9BY41)", "sequence (Q9BY41 whole entry, looked up)": "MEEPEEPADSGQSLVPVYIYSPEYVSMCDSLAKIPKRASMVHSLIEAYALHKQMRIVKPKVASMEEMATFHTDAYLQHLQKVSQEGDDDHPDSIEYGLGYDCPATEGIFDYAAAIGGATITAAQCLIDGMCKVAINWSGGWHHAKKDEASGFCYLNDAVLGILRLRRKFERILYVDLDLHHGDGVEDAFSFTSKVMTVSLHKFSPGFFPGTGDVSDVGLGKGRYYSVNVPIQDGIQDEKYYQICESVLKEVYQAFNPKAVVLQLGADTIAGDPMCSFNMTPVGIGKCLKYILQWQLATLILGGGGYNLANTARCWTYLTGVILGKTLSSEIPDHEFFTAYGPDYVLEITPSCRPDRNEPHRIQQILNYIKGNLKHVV", "experiment": "HDAC8 deacetylase inhibition, profiling panel, selectivity assay for E-cadherin restoration project, biochemical, human (AID 651908)", "note": "Activity calls are given as the source filed them. How the calls were made is not given here."}
{"molecule": "O=C(NCCCNC(=O)c1ccc[nH]c1=O)c1cc(-c2ccccc2)on1", "values": [{"measurement": "outcome", "result": "inactive"}]}
